Assay results: PubChem BioAssay (Tox21)
Several values for one entry are separate records, joined by “and”; a condition that tells them apart may be missing. Equal values may be shown once. Inconclusive results are not listed. Activity calls are given as the source filed them. Calls follow the shape of the dose curve; as a rule, active = well fitted curve in the direction sought with a large enough effect in the repeat runs; inconclusive = weak or mixed curves; inactive = no such curve, though single readings can be large; an effect the other way counts as inactive or inconclusive.

Assay: A CellTox Green Cytotoxicity Assay to monitor cytotoxicity in HepG2 cells - 8 hour (AID 1224890); also: nearly all actives have a fitted effect of over 45% in size
Conditions: CellTox Green fluorescence; series mostly up to 76.8 µM; cytotoxicity increase: at the top concentration
Method in brief: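 Nonlytic assay: viable cells exclude the dye, so fluorescence scales with cell death. HepG2 at 600 cells/well, compounds added after 5 h, signal read across 40 h.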
% is scaled to controls: 0 for no effect and ±100 for the full control effect; potency is read from the fitted curve at half-maximal effect.

Structure (SMILES)	cytotoxicity increase	Potency
O=C=Nc1cccc(C(F)(F)F)c1	-0.753% (inactive)	
CCCCCCCC/C=C\CCCCCCCCCCCC(=O)O	-4.2% (inactive)	
CC(=O)OCC(=O)NCCCOc1cccc(CN2CCCCC2)c1	6.06% [at 35.3 µM] (inactive)	
O=C1Cc2cc(Cl)ccc2N1	-4.18% [at 35.3 µM] (inactive)	
C/C=C(/C(=C/C)c1ccc(O)cc1)c1ccc(O)cc1		15.1 µM (active)
Cc1cc(O)c(C)c(C)c1O	-2.88% [at 35.3 µM] (inactive)	
C/C=C/C=C/C=O	13.6% (inactive)	
CN(C)CCN1C(=O)c2ccccc2N(C)c2ccccc21	4.04% [at 35.3 µM] (inactive)	
CCCCCCC(C)(C)C(=O)O	1.6% (inactive)	
C=C1C[C@@]23CC[C@H]4[C@@](C)(CCC[C@@]4(C)C(=O)O[C@@H]4O[C@H](CO)[C@@H](O)[C@H](O)[C@H]4O)[C@@H]2CC[C@]1(O[C@@H]1O[C@H](CO)[C@@H](O)[C@H](O[C@@H]2O[C@H](CO)[C@@H](O)[C@H](O)[C@H]2O)[C@H]1O[C@@H]1O[C@H](CO)[C@@H](O)[C@H](O)[C@H]1O)C3	-2.68% (inactive)	
NC1[C@H]2CN(c3nc4c(cc3F)c(=O)c(C(=O)O)cn4-c3ccc(F)cc3F)C[C@@H]12 (stereo not given in full)	-21.4% [at 35.3 µM] (inactive)	
COC(=O)C1=C(C)NC(C)=C(C(=O)O[C@@H]2CCCN(Cc3ccccc3)C2)[C@@H]1c1cccc([N+](=O)[O-])c1	-1.73% [at 35.3 µM] (inactive)	
O=C(/C=C/c1ccccc1)OCCc1ccccc1	5.42% (inactive)	
C[C@@H]1CC(=O)NN=C1c1ccc(NN=C(C#N)C#N)cc1		inactive
C[C@@H](O)[C@H]1C(=O)N2C(C(=O)O)=C([C@H]3CCCO3)S[C@H]12	-23.6% [at 35.3 µM] (inactive)	
O=C(Cn1ccnc1[N+](=O)[O-])NCCO	-9.85% [at 35.3 µM] (inactive)	
O=C(/C=C/c1ccc(O)c(O)c1)O[C@@H]1C[C@@](OC(=O)/C=C/c2ccc(O)c(O)c2)(C(=O)O)C[C@@H](O)[C@@H]1O	0.184% [at 35.3 µM] (inactive)	
O=C1c2ccccc2C(=O)C1c1ccc(Br)cc1	5.62% [at 35.3 µM] (inactive)	
Clc1ccc(Nc2nnc(Cc3ccncc3)c3ccccc23)cc1	-1.63% [at 35.3 µM] (inactive)	
OC(CCN1CCCC1)(c1ccccc1)C1CCCCC1 (stereo not given)	1.33% [at 35.3 µM] (inactive)	

Structure (SMILES)	cytotoxicity increase	Potency
CCn1cc(C(=O)O)c(=O)c2cc(F)c(N3CCNCC3)cc21	-16.7% [at 35.3 µM] (inactive)	
C=C(C)[C@@H]1CCC2=CCC[C@@H](C)[C@]2(C)C1	14.9% (inactive)	
C1COC1	1.59% (inactive)	
CC/C=C1/OC(=O)c2ccccc21	4.91% (inactive)	
CCOc1ccccc1O[C@H](c1ccccc1)[C@H]1CNCCO1	2.08% [at 35.3 µM] (inactive)	
Cc1cc(C)cc(N)c1	0.224% (inactive)	
CCN(CC)CCNC(=O)COc1ccc(OC)cc1	1.07% [at 35.3 µM] (inactive)	
CS(=O)(=O)c1ccc(-c2cn3ccccc3n2)cc1	18.5% [at 35.3 µM] (inactive)	
NC(=O)c1ccncc1	-4.88% (inactive)	
Cc1cscn1	-8.88% (inactive)	
CC1=Nc2ccc3ccccc3c2C1(C)C	29% (inactive)	
CCOc1cccc(-n2cc(C(=O)N3CCN(c4cc(C(=O)O)c5ccccc5c4)CC3)nc2-c2ccc(C)cc2)c1	-5.84% (inactive)	
O=C1Cc2ccccc2N1c1c(Cl)cccc1Cl	-13.5% (inactive)	
CCC(=O)OC	5.16% (inactive)	
C=CCc1ccccc1OCC(O)CNC(C)C (stereo not given)	0.568% [at 35.3 µM] (inactive)	
OC1(c2ccccc2)CCNCC1	0.597% [at 35.3 µM] (inactive)	
COC(=O)[C@H]1[C@H]2C[C@@H]3c4[nH]c5cc(OC)ccc5c4CCN3C[C@H]2C[C@@H](OC(=O)/C=C/c2ccc(O)c(OC)c2)[C@@H]1OC		26.8 µM (active)
O=C(OC(=O)c1ccccc1)c1ccccc1	-0.948% (inactive)	
CCOC(=O)[C@H](CCc1ccccc1)N[C@@H](C)C(=O)N(CC(=O)O)C1Cc2ccccc2C1	2.66% [at 35.3 µM] (inactive)	
C[C@H]1c2cccc(O)c2C(O)=C2C(=O)[C@]3(O)C(O)=C(C(N)=O)C(=O)[C@@H](N(C)C)[C@@H]3[C@@H](O)[C@@H]21	1.66% [at 35.3 µM] (inactive)	

Assay: qHTS assay to identify small molecule antagonists of the estrogen receptor alpha (ER-alpha) signaling pathway using the BG1 cell line in the presence of 0.1 nM 17-beta-estradiol - cell viability counter screen (AID 1259241); also: nearly all actives have a fitted effect of over 40% in size
Conditions: VM7Luc4E2 (BG1) viability, CellTiter-Fluor protease, 22 h, 0.1 nM estradiol agonist added; series mostly up to 92.4 µM; activity change, negative = cytotoxicity: at the top concentration
Method in brief: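 Estradiol-stimulated (0.1 nM) VM7Luc4E2 cells exposed to compounds 22 hr; viability measured by fluorescence of cleaved CellTiter-Fluor substrate after 30 min.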

Structure (SMILES)	activity change, negative = cytotoxicity	Potency
O=C=Nc1cccc(C(F)(F)F)c1	0% (inactive)	
CCCCCCCC/C=C\CCCCCCCCCCCC(=O)O	10.1% (inactive)	
CC(=O)OCC(=O)NCCCOc1cccc(CN2CCCCC2)c1	-2.22% [at 42.5 µM] (inactive)	
O=C1Cc2cc(Cl)ccc2N1	0.164% [at 42.5 µM] (inactive)	
C/C=C(/C(=C/C)c1ccc(O)cc1)c1ccc(O)cc1	2.13% [at 42.5 µM] (inactive)	
Cc1cc(O)c(C)c(C)c1O	0.753% [at 42.5 µM] (inactive)	
C/C=C/C=C/C=O	1.99% (inactive)	
CN(C)CCN1C(=O)c2ccccc2N(C)c2ccccc21	-3.23% [at 42.5 µM] (inactive)	
CCCCCCC(C)(C)C(=O)O	0.814% (inactive)	
C=C1C[C@@]23CC[C@H]4[C@@](C)(CCC[C@@]4(C)C(=O)O[C@@H]4O[C@H](CO)[C@@H](O)[C@H](O)[C@H]4O)[C@@H]2CC[C@]1(O[C@@H]1O[C@H](CO)[C@@H](O)[C@H](O[C@@H]2O[C@H](CO)[C@@H](O)[C@H](O)[C@H]2O)[C@H]1O[C@@H]1O[C@H](CO)[C@@H](O)[C@H](O)[C@H]1O)C3	7.53% (inactive)	
NC1[C@H]2CN(c3nc4c(cc3F)c(=O)c(C(=O)O)cn4-c3ccc(F)cc3F)C[C@@H]12 (stereo not given in full)	-1.81% [at 42.5 µM] (inactive)	
COC(=O)C1=C(C)NC(C)=C(C(=O)O[C@@H]2CCCN(Cc3ccccc3)C2)[C@@H]1c1cccc([N+](=O)[O-])c1	-6.86% [at 42.5 µM] (inactive)	
O=C(/C=C/c1ccccc1)OCCc1ccccc1	1.91% (inactive)	
C[C@@H]1CC(=O)NN=C1c1ccc(NN=C(C#N)C#N)cc1		21.1 µM (active) and 15 µM (active)
C[C@@H](O)[C@H]1C(=O)N2C(C(=O)O)=C([C@H]3CCCO3)S[C@H]12	-2.38% [at 42.5 µM] (inactive)	
O=C(Cn1ccnc1[N+](=O)[O-])NCCO	5.93% [at 42.5 µM] (inactive)	
O=C(/C=C/c1ccc(O)c(O)c1)O[C@@H]1C[C@@](OC(=O)/C=C/c2ccc(O)c(O)c2)(C(=O)O)C[C@@H](O)[C@@H]1O	-3.53% [at 42.5 µM] (inactive)	
O=C1c2ccccc2C(=O)C1c1ccc(Br)cc1	4.5% [at 42.5 µM] (inactive)	
Clc1ccc(Nc2nnc(Cc3ccncc3)c3ccccc23)cc1	-25.1% [at 42.5 µM] (inactive)	
OC(CCN1CCCC1)(c1ccccc1)C1CCCCC1 (stereo not given)	-7.75% [at 42.5 µM] (inactive)	

Structure (SMILES)	activity change, negative = cytotoxicity	Potency
CCn1cc(C(=O)O)c(=O)c2cc(F)c(N3CCNCC3)cc21	5.62% [at 42.5 µM] (inactive)	
C=C(C)[C@@H]1CCC2=CCC[C@@H](C)[C@]2(C)C1	-1.66% (inactive)	
C1COC1	6.68% (inactive)	
CC/C=C1/OC(=O)c2ccccc21	-0.291% (inactive)	
CCOc1ccccc1O[C@H](c1ccccc1)[C@H]1CNCCO1	-7.88% [at 42.5 µM] (inactive)	
Cc1cc(C)cc(N)c1	7.47% (inactive)	
CCN(CC)CCNC(=O)COc1ccc(OC)cc1	-0.515% [at 42.5 µM] (inactive)	
CS(=O)(=O)c1ccc(-c2cn3ccccc3n2)cc1	24.7% [at 42.5 µM] (inactive)	
NC(=O)c1ccncc1	11.3% (inactive)	
Cc1cscn1	10.7% (inactive)	
CC1=Nc2ccc3ccccc3c2C1(C)C	19.4% (inactive)	
CCOc1cccc(-n2cc(C(=O)N3CCN(c4cc(C(=O)O)c5ccccc5c4)CC3)nc2-c2ccc(C)cc2)c1	12.5% (inactive)	
O=C1Cc2ccccc2N1c1c(Cl)cccc1Cl	0.142% (inactive)	
CCC(=O)OC	-1.4% (inactive)	
C=CCc1ccccc1OCC(O)CNC(C)C (stereo not given)	-0.379% [at 42.5 µM] (inactive)	
OC1(c2ccccc2)CCNCC1	1.23% [at 42.5 µM] (inactive)	
COC(=O)[C@H]1[C@H]2C[C@@H]3c4[nH]c5cc(OC)ccc5c4CCN3C[C@H]2C[C@@H](OC(=O)/C=C/c2ccc(O)c(OC)c2)[C@@H]1OC	5.08% [at 42.5 µM] (inactive)	
O=C(OC(=O)c1ccccc1)c1ccccc1	11.7% (inactive)	
CCOC(=O)[C@H](CCc1ccccc1)N[C@@H](C)C(=O)N(CC(=O)O)C1Cc2ccccc2C1	0.35% [at 42.5 µM] (inactive)	
C[C@H]1c2cccc(O)c2C(O)=C2C(=O)[C@]3(O)C(O)=C(C(N)=O)C(=O)[C@@H](N(C)C)[C@@H]3[C@@H](O)[C@@H]21	9.26% [at 42.5 µM] (inactive)	
